Source: the supplement of paper PMC3414501
Structures can show the parent of a compound that is named as a salt.

These molecules were tested on S. cerevisiae NKY1551 his4x/his4B, sporulating (assay: HIS4 meiotic recombination assay sensitivity score (z-score vs DMSO controls); higher = stronger inhibition of sporulation/recombination, active = hit call of the paper).
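Also: active if sensitivity score above 5.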

HIS4 meiotic recombination assay sensitivity score, inactive:
Cc1c(C(=O)NN2CCCCC2)nn(-c2ccc(Cl)cc2Cl)c1-c1ccc(I)cc1 (stock concentration (mM, diluted 1:100): 10) 1.13
CN(C)CC/C=C1/c2ccccc2COc2ccc(CC(=O)O)cc21 [Olopatadine hydrochloride] (stock concentration (mM, diluted 1:100): 12.7) -0.7
N[C@@H](C(=O)N[C@@H]1C(=O)N2C(C(=O)O)=C(Cl)CS[C@H]12)c1ccccc1 [Cefaclor] (stock concentration (mM, diluted 1:100): 10) 1.51
C=C1/C(=C\C=C2/CCC[C@]3(C)[C@@H]([C@H](C)/C=C/[C@@H](O)C4CC4)CC[C@@H]23)C[C@@H](O)C[C@@H]1O [Calcipotriol] (stock concentration (mM, diluted 1:100): 10.1) 2.61
CCOc1cc(CC(=O)N[C@@H](CC(C)C)c2ccccc2N2CCCCC2)ccc1C(=O)O [Repaglinide] (stock concentration (mM, diluted 1:100): 10) 0.84
CCc1oc2ccccc2c1C(=O)c1cc(Br)c(O)c(Br)c1 [Benzbromarone] (stock concentration (mM, diluted 1:100): 10) -1.58
NC(=O)N1c2ccccc2CC(=O)c2ccccc21 [Trileptal] (stock concentration (mM, diluted 1:100): 10) -2.89
CN(CCCN1c2ccccc2CCc2ccccc21)CC(=O)c1ccc(Cl)cc1 [Lofepramine] (stock concentration (mM, diluted 1:100): 10) 3.17
Nc1nnc(-c2cccc(Cl)c2Cl)c(N)n1 [Lamotrigine] (stock concentration (mM, diluted 1:100): 10.3) -1.72
Cc1c2oc3c(C)ccc(C(=O)N[C@@H]4C(=O)N[C@H](C(C)C)C(=O)N5CCC[C@H]5C(=O)N(C)CC(=O)N(C)[C@@H](C(C)C)C(=O)O[C@@H]4C)c3nc-2c(C(=O)N[C@@H]2C(=O)N[C@H](C(C)C)C(=O)N3CCC[C@H]3C(=O)N(C)CC(=O)N(C)[C@@H](C(C)C)C(=O)O[C@@H]2C)c(N)c1=O [Dactinomycin] (stock concentration (mM, diluted 1:100): 10) 0.61
O=C1[C@H](CC[C@H](O)c2ccc(F)cc2)[C@@H](c2ccc(O)cc2)N1c1ccc(F)cc1 [Ezetimibe] (stock concentration (mM, diluted 1:100): 10) -0.94
N[C@@H](C(=O)N[C@@H]1C(=O)N2C(C(=O)O)=C(CSc3cn[nH]n3)CS[C@H]12)c1ccc(O)cc1 [Seapuron] (stock concentration (mM, diluted 1:100): 8.6) 0.57
O=C1Nc2ccc(Cl)cc2[C@@](C#CC2CC2)(C(F)(F)F)O1 [Efavirenz] (stock concentration (mM, diluted 1:100): 10.1) -0.43
CCCCc1oc2ccccc2c1C(=O)c1cc(I)c(OCCN(CC)CC)c(I)c1 [Amiodarone hydrochloride] (stock concentration (mM, diluted 1:100): 9.5) -0.63
CC[C@@]1(O)C(=O)OCc2c1cc1n(c2=O)Cc2cc3c(CN(C)C)c(O)ccc3nc2-1 [Topotecan hydrochloride] (stock concentration (mM, diluted 1:100): 9.2) 0.22
CC(C)(O)c1ccccc1CC[C@@H](SCC1(CC(=O)O)CC1)c1cccc(/C=C/c2ccc3ccc(Cl)cc3n2)c1 [Montelukast] (stock concentration (mM, diluted 1:100): 9.6) 0.61
